15 molecules from PubChem BioAssay (Tox21) can be followed below.

Test [1] in a line: qHTS assay to identify small molecule antagonists of the thyroid receptor (TR) signaling pathway (AID 743065). Further: series mostly up to about 70 µM; nearly all actives have a fitted effect of over 55% in size. In a few lines: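 GH3.TRE-Luc rat pituitary cells carrying two TR response elements driving luciferase were plated for 4 h, given compound plus 1 nM T3 (final), and incubated 23.5 h at 37 C. ONE-Glo luminescence measured reporter inhibition; CellTiter-Fluor fluorescence tracked cytotoxicity.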

Test [2] has as its system thyroid hormone receptor (rat, GH3 cells). The experiment in a line: qHTS assay to identify small molecule agonists of the thyroid receptor (TR) signaling pathway (AID 743066; calls by dose curve).
A short description of test [3]: qHTS assay to identify small molecule antagonists of the estrogen receptor alpha (ER-alpha) signaling pathway - cell viability counter screen (AID 743074; calls by dose curve; further: nearly all actives have a fitted effect of over 45% in size). (Quantitative high-throughput screening tests each substance at several concentrations.)
Test [4] in a line: qHTS assay to identify small molecule antagonists of the estrogen receptor alpha (ER-alpha) signaling pathway using the BG1 cell line - cell viability counter screen (AID 743081).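 Further: compound given together with 17beta-estradiol as the ER stimulus; series mostly up to about 70 µM; nearly all actives have a fitted effect of over 45% in size.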
The target in test [5] is Aromatase (Homo sapiens) (UniProt P11511). As to the kind of experiment: qHTS assay to identify aromatase inhibitors (AID 743083). Further: nearly all actives have a fitted effect of over 55% in size. Further: potency means the concentration at half of the fitted maximal effect.
Chain of Aromatase (Homo sapiens) (P11511 whole entry, looked up): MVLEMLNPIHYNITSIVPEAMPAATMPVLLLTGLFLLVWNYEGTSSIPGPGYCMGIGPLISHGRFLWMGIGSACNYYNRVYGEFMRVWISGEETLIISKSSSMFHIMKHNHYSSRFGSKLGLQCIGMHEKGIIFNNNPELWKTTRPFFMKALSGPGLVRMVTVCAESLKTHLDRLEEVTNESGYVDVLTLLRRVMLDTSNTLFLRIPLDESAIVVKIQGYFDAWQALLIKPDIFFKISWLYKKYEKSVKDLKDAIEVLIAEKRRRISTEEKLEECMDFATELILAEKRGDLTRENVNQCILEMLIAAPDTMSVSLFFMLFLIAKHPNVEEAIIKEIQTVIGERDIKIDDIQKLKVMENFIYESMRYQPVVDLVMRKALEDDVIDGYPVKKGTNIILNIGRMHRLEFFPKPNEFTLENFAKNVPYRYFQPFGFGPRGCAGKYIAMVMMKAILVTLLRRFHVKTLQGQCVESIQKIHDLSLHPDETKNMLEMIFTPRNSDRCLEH
Test [6] is described as follows: qHTS assay to identify aromatase inhibitors - cell viability counter screen (AID 743084).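 Further: cells stimulated with testosterone during compound exposure; nearly all actives have a fitted effect of over 55% in size.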
Test [7] addresses Aryl hydrocarbon receptor (Homo sapiens) (UniProt P35869). The experiment in a line: qHTS assay to identify small molecule that activate the aryl hydrocarbon receptor (AhR) signaling pathway (AID 743085). Further: nearly all actives have a fitted effect of over 15% in size. Further: potency means the concentration at half of the fitted maximal effect.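 On activation: HG2L7.5c1 human HepG2 liver cells with stably integrated DRE-driven firefly reporter; series mostly up to about 70 µM.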 In a few lines: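 Compounds were tested in HepG2 hepatocellular carcinoma cells harbouring a stably integrated luciferase gene under control of 20 DREs. Increased reporter signal after 24 h treatment at 37C was taken as AhR activation.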

Test [8] in a line: qHTS assay to identify small molecule that activate the aryl hydrocarbon receptor (AhR) signaling pathway - cell viability counter screen (AID 743086).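 Further: HepG2 liver cells carrying the AhR DRE luciferase reporter; series mostly up to about 70 µM; nearly all actives have a fitted effect of over 45% in size.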 The procedure, abridged:
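HepG2-AhR-luc (HG2L7.5c1) cells, 4000/well, were preincubated 5 h at 37C, exposed to compound in qHTS format for 24 hr at 37C, then given CellTiter-Fluor for 30 min; viability was read as fluorescence in the reporter wells.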

Test [9] has as its target Peroxisome proliferator-activated receptor gamma (Homo sapiens) (UniProt P37231). As to the kind of experiment: qHTS assay to identify small molecule agonists of the peroxisome proliferator-activated receptor gamma (PPARg) signaling pathway (AID 743094; active means well fitted activation curve with a large enough effect in the signal ratio in the repeat runs, not every such curve was filed as active; the % refers to the signal ratio). The procedure, abridged: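 GeneBLAzer PPARg UAS-bla HEK293H cells were plated, rested 5 h, then exposed to compounds for 17 h at 37C. Beta-lactamase activity was read by LiveBLAzer B/G FRET substrate fluorescence after 1 h at room temperature.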

The target is the same in test [10]. The experiment in a line: qHTS assay to identify small molecule antagonists of the peroxisome proliferator-activated receptor gamma (PPARg) signaling pathway (AID 743191; calls by dose curve; further: series mostly up to about 63 µM; nearly all actives have a fitted effect of over 30% in size). The procedure, abridged:
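GeneBLAzer PPARg UAS-bla HEK293H cells carrying a UAS-driven beta-lactamase reporter were plated at 3000 cells/well, preincubated 5 h at 37C, then given compound for 17 h at 37C; LiveBLAzer B/G FRET substrate was read after 1 h at room temperature.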

The nature of test [11]: qHTS assay to identify small molecule antagonists of the peroxisome proliferator-activated receptor gamma (PPARg) signaling pathway - cell viability counter screen (AID 743194). Further: nearly all actives have a fitted effect of over 55% in size. The procedure, abridged:
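PPARg-UAS-bla HEK293H cells were plated, rested 5 h at 37 C, then treated with compounds plus rosiglitazone (50 nM final) for 17 h at 37 C; viability was then read by CellTiter-Glo luminescence after 30 min at room temperature.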

Test [12] in a line: qHTS assay for small molecule agonists of the antioxidant response element (ARE) signaling pathway (AID 743202; active means well fitted activation curve with a large enough effect in the signal ratio in the repeat runs, not every such curve was filed as active; the % refers to the signal ratio). In a few lines:
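Read-out: LiveBLAzer B/G FRET substrate fluorescence after 2 h at room temperature, following 16 h compound treatment at 37 C of HepG2 cells carrying an ARE-driven beta-lactamase reporter.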

The nature of test [13]: qHTS assay for small molecule agonists of the antioxidant response element (ARE) signaling pathway - cell viability counter screen (AID 743203; calls by dose curve; further: nearly all actives have a fitted effect of over 55% in size). The procedure, abridged:
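ARE-bla HepG2 cells were plated, rested 5 h at 37C/5% CO2, then exposed to compounds in DMSO for 16 h. Viability was read as CellTiter-Glo luminescence after 30 min at room temperature, in the same wells as the ARE screen.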

Test [14] is described as follows: qHTS assay for small molecule activators of the heat shock response signaling pathway - cell viability counter screen (AID 743209). Further: nearly all actives have a fitted effect of over 50% in size. The procedure, abridged: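 HSE-bla HeLa cells plated overnight, then exposed to Tox21 compounds (23 nL in DMSO) for 5 h at 37 C. After the bla reporter read, CellTiter-Glo was added in the same wells and luminescence read after 30 min at room temperature.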

The nature of test [15]: qHTS assay to identify small molecule agonists of the peroxisome proliferator-activated receptor delta (PPARd) signaling pathway - cell viability counter screen (AID 743211). Further: nearly all actives have a fitted effect of over 55% in size. The procedure, abridged:
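Counter screen for cytotoxicity run in parallel with the PPARd reporter screen. Beta-lactamase reporter HEK293H cells exposed to compounds 17 h; ATP-based CellTiter-Glo luminescence quantified viability.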

The nature of test [16]: qHTS assay to identify small molecule antagonists of the estrogen receptor alpha (ER-alpha) signaling pathway using the BG1 cell line (AID 743080; calls by dose curve;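 further: BG1 cells stimulated with 17beta-estradiol alongside compound; series mostly up to about 70 µM; nearly all actives have a fitted effect of over 25% in size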). In a few lines:
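Quantitative HTS on the Tox21 10K library: BG1 cells with endogenous ER-alpha and ERE-luciferase reporter, 17beta-estradiol stimulation, 21.5 h compound exposure, luminescence endpoint with parallel fluorescence cytotoxicity counter-read.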

Test [17] is described as follows: qHTS assay for small molecule activators of the heat shock response signaling pathway (AID 743210; active means well fitted activation curve with a large enough effect in the signal ratio in the repeat runs, with a control signal flat, not every such curve was filed as active; the % refers to the signal ratio; further: series mostly up to about 63 µM). In a few lines:
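HSE-bla HeLa cells (beta-lactamase reporter under heat shock response elements) were exposed to compounds for 5 h at 37 C, then loaded with LiveBLAzer B/G FRET substrate for 2.5 h at room temperature before fluorescence reading.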

For test [18], the target named is Estrogen receptor (Homo sapiens) (UniProt P03372). As to the kind of experiment: qHTS assay to identify small molecule antagonists of the estrogen receptor alpha (ER-alpha) signaling pathway (AID 743069; active means well fitted curve in the direction sought with a large enough effect in the signal ratio in the repeat runs, not every such curve was filed as active; the % refers to the signal ratio). In a few lines: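 HEK293 cells stably carrying an ER-alpha-UAS-bla beta-lactamase reporter were pre-cultured overnight in 2% charcoal-stripped FBS medium. Test compounds in DMSO were added together with 17beta-estradiol for 18 hr at 37C. Read-out was fluorescence after 2 hr with LiveBLAzer B/G FRET substrate at room temperature.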
Chain of Estrogen receptor (Homo sapiens) (P03372 whole entry, looked up): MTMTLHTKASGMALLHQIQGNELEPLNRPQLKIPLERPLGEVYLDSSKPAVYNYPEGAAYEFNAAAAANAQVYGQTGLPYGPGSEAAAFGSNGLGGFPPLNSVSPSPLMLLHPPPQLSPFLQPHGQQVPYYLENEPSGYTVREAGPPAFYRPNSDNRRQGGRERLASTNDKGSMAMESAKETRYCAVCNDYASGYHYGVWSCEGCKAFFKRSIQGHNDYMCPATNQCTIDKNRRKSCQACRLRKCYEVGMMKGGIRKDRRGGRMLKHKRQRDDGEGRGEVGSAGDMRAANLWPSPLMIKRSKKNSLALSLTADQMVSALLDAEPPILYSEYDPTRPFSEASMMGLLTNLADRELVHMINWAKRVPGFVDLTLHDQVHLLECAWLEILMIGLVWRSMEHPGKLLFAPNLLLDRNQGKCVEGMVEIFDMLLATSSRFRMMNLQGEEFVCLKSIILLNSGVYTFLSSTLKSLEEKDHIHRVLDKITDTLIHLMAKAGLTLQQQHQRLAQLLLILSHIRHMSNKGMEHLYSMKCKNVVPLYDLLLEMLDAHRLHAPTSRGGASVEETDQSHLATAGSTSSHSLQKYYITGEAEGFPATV

Test [19] shares this target. As to the kind of experiment: qHTS assay to identify small molecule agonists of the estrogen receptor alpha (ER-alpha) signaling pathway (AID 743075; calls by dose curve).
Test [20] has the same target. The experiment in a line: qHTS assay to identify small molecule agonists of the estrogen receptor alpha (ER-alpha) signaling pathway using the BG1 cell line (AID 743079). Further: nearly all actives have a fitted effect of over 20% in size. Further: potency means the concentration at half of the fitted maximal effect.

Records with an inconclusive call do not appear. A structure can be active in one record and inactive in another. Calls of active or inactive are those of the source. Unless noted, the call rests on the fitted dose curve; in most records, active means well fitted curve in the direction sought with a large enough effect in the repeat runs; inconclusive means weak or mixed curves; inactive means no such curve, though single readings can be large; an effect the other way counts as inactive or inconclusive.
On the % scale 0 is the no-effect control and ±100 the full control effect.

Chain of Peroxisome proliferator-activated receptor gamma (Homo sapiens) (P37231 whole entry, looked up): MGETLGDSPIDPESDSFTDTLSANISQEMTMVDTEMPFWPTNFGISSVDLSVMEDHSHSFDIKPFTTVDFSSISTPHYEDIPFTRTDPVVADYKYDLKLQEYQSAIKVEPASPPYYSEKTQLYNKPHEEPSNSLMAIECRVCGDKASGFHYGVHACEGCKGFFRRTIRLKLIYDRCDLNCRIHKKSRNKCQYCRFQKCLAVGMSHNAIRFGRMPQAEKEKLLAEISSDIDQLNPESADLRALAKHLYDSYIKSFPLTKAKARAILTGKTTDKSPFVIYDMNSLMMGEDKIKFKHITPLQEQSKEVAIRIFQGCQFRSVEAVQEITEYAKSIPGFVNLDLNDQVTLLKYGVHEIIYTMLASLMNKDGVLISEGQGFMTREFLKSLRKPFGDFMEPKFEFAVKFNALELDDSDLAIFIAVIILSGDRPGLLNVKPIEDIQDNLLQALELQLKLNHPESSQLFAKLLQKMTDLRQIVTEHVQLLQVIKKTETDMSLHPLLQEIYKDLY
Chain of Aryl hydrocarbon receptor (Homo sapiens) (P35869 whole entry, looked up): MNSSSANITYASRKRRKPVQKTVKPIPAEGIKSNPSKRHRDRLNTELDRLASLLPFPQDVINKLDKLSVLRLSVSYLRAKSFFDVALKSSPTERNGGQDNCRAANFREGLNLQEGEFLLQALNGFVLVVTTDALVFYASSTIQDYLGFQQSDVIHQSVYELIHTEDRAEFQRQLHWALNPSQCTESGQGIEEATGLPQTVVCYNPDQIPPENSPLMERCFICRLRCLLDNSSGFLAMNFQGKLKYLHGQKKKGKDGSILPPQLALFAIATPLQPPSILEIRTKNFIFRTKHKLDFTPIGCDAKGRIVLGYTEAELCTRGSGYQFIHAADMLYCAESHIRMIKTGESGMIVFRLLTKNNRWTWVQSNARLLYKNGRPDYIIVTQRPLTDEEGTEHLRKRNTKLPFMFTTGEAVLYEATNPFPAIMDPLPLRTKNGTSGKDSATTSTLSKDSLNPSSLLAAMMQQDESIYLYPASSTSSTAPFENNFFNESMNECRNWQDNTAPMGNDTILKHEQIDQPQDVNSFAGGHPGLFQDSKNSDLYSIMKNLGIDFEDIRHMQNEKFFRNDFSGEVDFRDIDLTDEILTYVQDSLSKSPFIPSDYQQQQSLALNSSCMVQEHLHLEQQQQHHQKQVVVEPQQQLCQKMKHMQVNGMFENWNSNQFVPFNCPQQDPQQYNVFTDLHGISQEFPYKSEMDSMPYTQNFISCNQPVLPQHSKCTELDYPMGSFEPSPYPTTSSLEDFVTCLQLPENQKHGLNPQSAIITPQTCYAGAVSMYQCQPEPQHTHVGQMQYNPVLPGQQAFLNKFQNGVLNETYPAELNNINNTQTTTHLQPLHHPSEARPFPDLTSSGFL

As for `NC[C@H]1O[C@H](O[C@H]2[C@H](O)[C@@H](O[C@H]3O[C@H](CO)[C@@H](O)[C@H](N)[C@H]3O)[C@H](N)C[C@@H]2N)[C@H](N)[C@@H](O)[C@@H]1O`, the Potency result in test [1], in [2], in test [3], in [5], in test [7] and in test [12] was “inactive” throughout. Moreover, the Potency entry in [14] was “inactive”. For the same molecule, the result in [4], in test [6], in [8], in test [9], in test [10] and in [11] was inactive. Also, the outcome in test [13] and in test [15] was inactive.

For `N=C(N)N1CCc2ccccc2C1`, the Potency entry in test [1], in test [2], in test [3], in test [16], in [5] and in test [7] was “inactive” each time. The result in test [4], in test [6], in [8] and in test [9] was inactive. Besides, the activity change, negative = cytotoxicity is 0.134% [at 5.95 µM] (inactive) in test [11] and 3.73% [at 5.95 µM] (inactive) in [15]. Further, the activation was -8.74% [at 8.36 µM] (inactive) in test [12] and -0.5% [at 5.95 µM] (inactive) in [17]. Further, the viability change, negative = cytotoxic in test [13] is -8.38% [at 8.36 µM] (inactive).

`CCc1ncc(C)[nH]1`: the Potency result in test [1], in test [2], in test [3], in [5], in test [7] and in test [12] was “inactive” in each case. Besides, the Potency result in [14] was “inactive”. The molecule was called inactive in [4], in test [6], in [8], in test [9], in test [10] and in test [11]. In addition, the molecule was called inactive in [17] and in test [15].

`CCCCCC(CC)OC(=O)CCCOc1ccc(Cl)cc1Cl` (stereo not given): the Potency result in test [1], in test [2], in test [3], in [5], in test [7] and in test [12] was “inactive” each time. Besides, the Potency entry in test [14] is “inactive”. For the same molecule, the outcome in [4], in [6], in test [8], in test [9], in [10] and in test [11] was inactive. In addition, the outcome in [13], in [17] and in [15] was inactive.

For the molecule `CC[N+](C)(CC)CC`, the Potency entry in test [1], in [2], in [3], in test [5], in test [7] and in test [12] was “inactive” throughout. Also, the Potency entry in test [14] is “inactive”. Further, the outcome in test [4], in [6], in test [8], in test [9], in test [13] and in [17] was inactive.

For `C/C(=N\O)c1ccc(OCC(=O)N2CCCCC2)cc1`, the Potency result in test [1], in test [2], in test [19], in test [5] and in test [14] was “inactive” in each case. The molecule was called inactive in [18], in [4], in test [6], in test [8], in test [9] and in [11]. Also, the molecule was called inactive in test [13], in test [17] and in test [15]. Also, the Potency is 4.22 µM (active) in test [20] and 5.96 µM (active) in test [7].

For the molecule `CN(C)CCc1c[nH]c2ccc(C[C@H]3COC(=O)N3)cc12`, the Potency entry in test [1], in [2], in [19], in test [20], in [5] and in test [7] was “inactive” throughout. Besides, the Potency result in test [12] was “inactive”. Also, the molecule was classed as inactive in test [18], in test [4], in [8], in [9], in [10] and in test [11]. The outcome in test [13] and in test [17] was inactive.

In the case of `COc1ccc(Cl)cc1C`, the Potency result in test [1], in test [2], in test [3], in test [5], in test [7] and in test [12] was “inactive” in each case. The Potency result in [14] was “inactive”. Besides, the molecule was classed as inactive in test [4], in [6], in [8], in [9], in test [11] and in test [13]. Moreover, the outcome in test [17] and in test [15] was inactive.

Regarding `C=CCON/C(CCC)=C1\C(=O)CC(C)(C)C(C(=O)OC)=C1O`, the Potency entry in [1], in test [2], in [3], in test [5], in test [7] and in [12] was “inactive” each time. In addition, the Potency entry in test [14] is “inactive”. The molecule was called inactive in test [4], in test [6], in test [8], in test [9], in test [11] and in [13]. The outcome in test [17] and in [15] was inactive.

With `CCCCC(CC)CCC(CC(C)C)OS(=O)(=O)O` (stereo not given), the outcome in [18], in test [4], in [6], in test [8], in [9] and in test [10] was inactive. Also, the result in test [13], in test [17] and in test [15] was inactive. The Potency entry in test [3], in test [19], in [16], in test [5], in test [7] and in test [14] was “inactive” in each case. Besides, the Potency in test [20] was 8.41 µM (active) and inactive.

As to `C=CCN(CC=C)CC=C`, the Potency entry in [1], in test [2], in test [5], in test [7] and in test [14] was “inactive” throughout. Also, the result in test [4], in test [6], in [8], in test [9], in test [11] and in test [13] was inactive. Also, the result in [17] and in test [15] was inactive.

As to `COc1ccc2cc(CCC(C)=O)ccc2c1`, the Potency entry in test [1], in test [2], in [3], in test [5] and in test [14] was “inactive” throughout. In addition, the outcome in test [4], in test [6], in test [8], in [11] and in [17] was inactive. The Potency in test [7] is 3.2 µM (active).

With `CCOc1ccccc1OCCN[C@H](C)Cc1ccc(OC)c(S(N)(=O)=O)c1`, the Potency result in test [1], in test [2], in test [3], in test [5], in [7] and in [12] was “inactive” each time. Also, the Potency result in test [14] is “inactive”. Further, the call in [4], in test [6], in test [8], in [13], in test [17] and in test [15] was inactive.

For `Cc1ccc(O)c(C(=O)c2ccccc2)c1`, the Potency entry in [1], in test [2], in test [3], in test [7], in test [12] and in test [14] was “inactive” in each case. For the same molecule, the molecule was classed as inactive in test [4], in test [8], in test [9], in test [11], in [13] and in test [17]. In test [15], the molecule was classed as inactive. In addition, the Potency in [5] is 55 µM (active).

Take `CC(C)OCCO`: the Potency entry in test [1], in test [2], in test [3], in [5], in test [7] and in [12] was “inactive” each time. Also, the Potency result in [14] is “inactive”. In addition, the outcome in [4], in test [6], in test [8], in test [9], in test [17] and in test [15] was inactive.
